Records with an inconclusive call do not appear. Activity calls are given as the source filed them. Unless noted, calls come from the whole dose curve; as a rule, active = well fitted curve in the direction sought with a large enough effect in the repeat runs; inconclusive = weak or mixed curves; inactive = no such curve, though single readings can be large; an effect the other way counts as inactive or inconclusive.
Assays:
[1] = qHTS assay to identify small molecule HDAC inhibitors - cell viability counter screen (AID 1259365); details: HCT-116 viability, CellTiter-Glo ATP luminescence, 2 h; series mostly up to 92.4 µM; note: nearly all actives have a fitted effect of over 50% in size
Procedure, shortened: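 Wild-type HCT-116 cells, 1,500/well, cultured overnight, then compound-treated 2 h at 37 C. Viability measured as ATP luminescence with CellTiter-Glo after 30 min at room temperature.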

[2] = qHTS assay to identify small molecule agonists of the sonic hedgehog signaling (Shh) pathway - cell viability counter screen (AID 1259366); details: NIH/3T3 Gli1-Luc viability, CellTiter-Fluor, 24 h; series mostly up to 92.4 µM; note: nearly all actives have a fitted effect of over 50% in size; note: potency is the fitted concentration of half-maximal effect
Procedure, shortened: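 NIH/3T3-derived Gli1-Luc reporter cells, 2,000 per well, received compound after 4 h and were treated about 23 h at 37C. Viability measured in the same wells by CellTiter-Fluor fluorescence after 1 h.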

[3] = qHTS assay to identify small molecule antagonists of the sonic hedgehog signaling (Shh) pathway - cell viability counter screen (AID 1259367); details: NIH/3T3 Gli1-Luc viability, CellTiter-Fluor, 24 h; series mostly up to 92.4 µM; note: nearly all actives have a fitted effect of over 55% in size; note: potency is the fitted concentration of half-maximal effect
Procedure, shortened: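 Tox21 library chemicals were tested on a Gli1-Luc NIH/3T3 clone (2,000 cells/well) stimulated by conditioned medium; viability was quantified as fluorescence from CellTiter-Fluor reagent added at 23 hr.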

[4] = target: Estrogen receptor beta (Homo sapiens) (UniProt Q92731); experiment: qHTS assay to identify small molecule antagonists of the estrogen receptor beta (ER-beta) signaling pathway (AID 1259378; active = well fitted inhibition curve with a large enough effect in the signal ratio in the repeat runs, not every such curve was filed as active; the % refers to the signal ratio); details: ER-beta-UAS-bla HEK293T, beta-lactamase FRET ratio, 16 h; series mostly up to 92.4 µM
Estrogen receptor beta (Homo sapiens), sequence (Q92731 whole entry, looked up): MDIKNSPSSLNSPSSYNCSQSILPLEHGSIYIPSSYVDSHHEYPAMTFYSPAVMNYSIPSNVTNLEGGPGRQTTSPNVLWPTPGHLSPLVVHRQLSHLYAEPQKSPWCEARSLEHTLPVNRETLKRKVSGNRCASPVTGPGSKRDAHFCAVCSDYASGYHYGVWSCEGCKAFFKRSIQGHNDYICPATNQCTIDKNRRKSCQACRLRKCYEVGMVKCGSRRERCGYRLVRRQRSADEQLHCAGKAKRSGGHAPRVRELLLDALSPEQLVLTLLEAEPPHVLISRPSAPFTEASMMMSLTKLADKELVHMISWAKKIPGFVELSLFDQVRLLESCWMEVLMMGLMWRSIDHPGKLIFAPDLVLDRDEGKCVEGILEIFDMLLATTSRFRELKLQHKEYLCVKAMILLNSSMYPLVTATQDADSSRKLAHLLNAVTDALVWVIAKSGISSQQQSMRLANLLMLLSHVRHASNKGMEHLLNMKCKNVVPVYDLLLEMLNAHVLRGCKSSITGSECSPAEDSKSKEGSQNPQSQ
Procedure, shortened: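 ER-beta-UAS-bla HEK293T cells in 2% charcoal-stripped FBS medium treated with compound plus 1nM final 17-beta-estradiol for 16 hr at 37C. Beta-lactamase reporter read by FRET substrate fluorescence after 2 hours at room temperature.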

[5] = qHTS assay to identify small molecule agonists of the androgen receptor (AR) signaling pathway in the presence of an antagonist - cell viability counter screen (AID 1259379); details: MDA-kb2 viability, CellTiter-Fluor, 16 h; series mostly up to 92.4 µM; note: nearly all actives have a fitted effect of over 25% in size; note: potency is the fitted concentration of half-maximal effect;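 for activity change, negative = cytotoxicity: MDA-kb2 human breast cancer cells carrying an MMTV luciferase reporter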
Procedure, shortened: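 Counter screen for cell viability run in parallel with the AR agonist-mode luciferase assay. MDA-kb2 cells were co-treated with nilutamide (3.0uM final) and compounds, then incubated 16 hr at 37C, and CellTiter-Fluor fluorescence was measured.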

[6] = qHTS assay to identify small molecule agonists of the sonic hedgehog signaling (Shh) pathway (AID 1259368; calls by dose curve;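 note: NIH/3T3-derived 3T3Gli1-Luc cells carrying a stable Gli1-driven firefly luciferase reporter; nearly all actives have a fitted effect of over 15% in size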); details: NIH/3T3 Gli1-Luc reporter, luciferase, 24 h; series mostly up to 92.4 µM
Procedure, shortened: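 Stable NIH/3T3 Gli1-Luc reporter clone; 24 hr cpd exposure after a 4 hr settling period; luminescence endpoint.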

[7] = qHTS assay to identify small molecule antagonists of the sonic hedgehog signaling (Shh) pathway (AID 1259369; calls by dose curve; note: nearly all actives have a fitted effect of over 45% in size; note: potency is the fitted concentration of half-maximal effect); details: NIH/3T3 Gli1-Luc reporter, Shh antagonist, luminescence 24 h; series mostly up to 92.4 µM
Procedure, shortened: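 Gli1 transcriptional reporter (firefly Luc) in NIH/3T3 background, conditioned-medium activated. 24hr exposure, luminescence endpoint.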

[8] = target: Estrogen receptor beta (Homo sapiens) (UniProt Q92731); experiment: qHTS assay to identify small molecule agonists of the estrogen receptor beta (ER-beta) signaling pathway (AID 1259377; active = well fitted activation curve with a large enough effect in the signal ratio in the repeat runs, not every such curve was filed as active; the % refers to the signal ratio); details: ER-beta-UAS-bla HEK293T, beta-lactamase FRET ratio, 16 h; series mostly up to 92.4 µM
Procedure, shortened: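 ER-beta-UAS-bla HEK293T cells in medium with 2% charcoal-stripped FBS were exposed to compounds for 16 h at 37C. Beta-lactamase reporter activity was read as fluorescence after 2 h with LiveBLAzer B/G FRET substrate at room temperature.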
% is set by controls: 0 for no effect and ±100 for the full control effect.

CCN(CC)c1ccc(N=Nc2ccccc2)cc1
active: Potency [2] 30.6 µM | Potency [3] 34.4 µM | Potency [5] 27.3 µM
inactive: Potency [1] | Potency [4]

c1ccc2c(c1)-c1ccc3ccc4cccc5cc-2c1c3c45
inactive: Potency [1] | Potency [6]

CC(=O)CC(N)=O
inactive: Potency [1] | Potency [2] | Potency [3] | Potency [6] | Potency [7]

COc1cc2ncnc(Nc3cccc(Cl)c3)c2cc1OC
inactive: activity change, negative = cytotoxicity [1] 2.53% [at 19 µM] | viability change, negative = cytotoxic [3] -19.1% [at 19 µM] | activity change [6] -3.79% [at 18.9 µM, hits give high values] | activity, negative = inhibition [4] -15.9% [at 19 µM]

O[Si](c1ccccc1)(c1ccccc1)c1ccccc1
inactive: Potency [1] | Potency [6] | Potency [5]
active: Potency [7] 12.2 µM

O=C1OC(O)C(C(Cl)Cl)=C1Cl (configuration not stated)
active: Potency [2] 44.6 µM | Potency [3] 25.1 µM | Potency [7] 5 µM
inactive: Potency [1] | outcome [8]

CC(C)=NNC(N)=S
active: Potency [7] 13.7 µM
inactive: Potency [1] | Potency [2] | Potency [6] | outcome [8] | Potency [5]

CC1CCC(C(C)(C)O)CC1 (configuration not stated)
inactive: Potency [1] | Potency [2] | Potency [3] | Potency [6] | Potency [7] | Potency [5]

Cc1ccc(S(=O)(=O)C(I)I)cc1
inactive: Potency [1] | Potency [6]
active: Potency [2] 6.11 µM | Potency [3] 7.7 µM | Potency [7] 1.22 µM | Potency [5] 68.6 µM

O=C(c1ccccc1)c1ccc(Cl)cc1
inactive: Potency [1] | Potency [6]

Cc1ccc(N=Nc2c(O)ccc3ccccc23)c(C)c1
inactive: Potency [6] | Potency [7]

N#Cc1ccc(C/C(=N/NC(=O)Nc2ccc(OC(F)(F)F)cc2)c2cccc(C(F)(F)F)c2)cc1
inactive: Potency [1] | Potency [2] | Potency [3] | Potency [6] | Potency [5]
